{"source": "the supplement of paper PMC12282887", "test_system": "E. coli BW25113 micFp lux reporter", "test": "promoter activity interaction Z-score (Lux/OD deviation from empty-vector control); higher = stronger promoter induction by the compound", "procedure": "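E. coli BW25113 (wild type or ΔmarA/ΔsoxS/Δrob) carrying pTU175 luxCDABE promoter reporters was grown in LB in 384-well plates at 37°C with each of 94 compounds at 4 two-fold concentrations, in biological duplicates. Luminescence and OD600 were read every 30 min for 12 h and integrated as AUC over 8 h (0-8 h WT, 1-9 h mutants). Lux AUC was divided by OD AUC; the interaction score is the residual of a Huber robust fit of each promoter against the empty-vector control, then Z-transformed per promoter.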", "note": "± gives the standard deviation of the averaged measurements.", "data": [{"molecule": "Cc1c(N)nc([C@H](CC(N)=O)NC[C@H](N)C(N)=O)nc1C(=O)N[C@H](C(=O)N[C@H](C)[C@@H](O)[C@H](C)C(=O)N[C@H](C(=O)NCCc1nc(-c2nc(C(=O)NCCC[S+](C)C)cs2)cs1)[C@@H](C)O)[C@@H](OC1OC(CO)C(O)C(O)C1OC1OC(CO)C(O)C(OC(N)=O)C1O)c1cnc[nH]1", "note": "(stereo partly drawn) [Bleomycin]", "values": [{"measurement": "promoter activity interaction Z-score", "setting": "0.038 µg/ml, genetic background: wild type", "value": "-0.542 ± 0.065"}, {"measurement": "promoter activity interaction Z-score", "setting": "0.038 µg/ml, genetic background: ΔmarA", "value": "-0.018 ± 0.18"}, {"measurement": "promoter activity interaction Z-score", "setting": "0.038 µg/ml, genetic background: Δrob", "value": "-0.0145 ± 0.17"}, {"measurement": "promoter activity interaction Z-score", "setting": "0.038 µg/ml, genetic background: ΔsoxS", "value": "-0.239 ± 0.3"}, {"measurement": "promoter activity interaction Z-score", "setting": "0.076 µg/ml, genetic background: wild type", "value": "-0.384 ± 0.099"}, {"measurement": "promoter activity interaction Z-score", "setting": "0.076 µg/ml, genetic background: ΔmarA", "value": "-0.0986 ± 0.079"}, {"measurement": "promoter activity interaction Z-score", "setting": "0.076 µg/ml, genetic background: Δrob", "value": "-0.0358 ± 0.11"}, {"measurement": "promoter activity interaction Z-score", "setting": "0.076 µg/ml, genetic background: ΔsoxS", "value": "-0.0314 ± 0.21"}, {"measurement": "promoter activity interaction Z-score", "setting": "0.15 µg/ml, genetic background: wild type", "value": "-0.758 ± 0.17"}, {"measurement": "promoter activity interaction Z-score", "setting": "0.15 µg/ml, genetic background: ΔmarA", "value": "0.0263 ± 0.051"}, {"measurement": "promoter activity interaction Z-score", "setting": "0.15 µg/ml, genetic background: Δrob", "value": "0.317 ± 0.023"}, {"measurement": "promoter activity interaction Z-score", "setting": "0.15 µg/ml, genetic background: ΔsoxS", "value": "-0.34 ± 0.014"}, {"measurement": "promoter activity interaction Z-score", "setting": "0.3 µg/ml, genetic background: wild type", "value": "-0.844 ± 0.18"}, {"measurement": "promoter activity interaction Z-score", "setting": "0.3 µg/ml, genetic background: ΔmarA", "value": -0.0349}, {"measurement": "promoter activity interaction Z-score", "setting": "0.3 µg/ml, genetic background: Δrob", "value": "-0.227 ± 0.59"}, {"measurement": "promoter activity interaction Z-score", "setting": "0.3 µg/ml, genetic background: ΔsoxS", "value": -1.55}]}, {"molecule": "NCCc1c[nH]c2ccc(O)cc12", "note": "[Serotonine]", "values": [{"measurement": "promoter activity interaction Z-score", "setting": "13.3 µg/ml, genetic background: wild type", "value": "-0.241 ± 0.065"}, {"measurement": "promoter activity interaction Z-score", "setting": "13.3 µg/ml, genetic background: ΔmarA", "value": "-0.0379 ± 0.032"}, {"measurement": "promoter activity interaction Z-score", "setting": "13.3 µg/ml, genetic background: Δrob", "value": "-0.00374 ± 0.19"}, {"measurement": "promoter activity interaction Z-score", "setting": "13.3 µg/ml, genetic background: ΔsoxS", "value": "-0.156 ± 0.27"}, {"measurement": "promoter activity interaction Z-score", "setting": "26.6 µg/ml, genetic background: wild type", "value": "0.00853 ± 0.19"}, {"measurement": "promoter activity interaction Z-score", "setting": "26.6 µg/ml, genetic background: ΔmarA", "value": "0.0453 ± 0.21"}, {"measurement": "promoter activity interaction Z-score", "setting": "26.6 µg/ml, genetic background: Δrob", "value": "0.0253 ± 0.12"}, {"measurement": "promoter activity interaction Z-score", "setting": "26.6 µg/ml, genetic background: ΔsoxS", "value": "-0.0552 ± 0.27"}, {"measurement": "promoter activity interaction Z-score", "setting": "53.2 µg/ml, genetic background: wild type", "value": "-0.712 ± 0.14"}, {"measurement": "promoter activity interaction Z-score", "setting": "53.2 µg/ml, genetic background: ΔmarA", "value": "0.105 ± 0.08"}, {"measurement": "promoter activity interaction Z-score", "setting": "53.2 µg/ml, genetic background: Δrob", "value": "-0.0954 ± 0.018"}, {"measurement": "promoter activity interaction Z-score", "setting": "53.2 µg/ml, genetic background: ΔsoxS", "value": "-0.396 ± 0.062"}, {"measurement": "promoter activity interaction Z-score", "setting": "106.3 µg/ml, genetic background: wild type", "value": "-0.289 ± 0.23"}, {"measurement": "promoter activity interaction Z-score", "setting": "106.3 µg/ml, genetic background: ΔmarA", "value": "0.0717 ± 0.036"}, {"measurement": "promoter activity interaction Z-score", "setting": "106.3 µg/ml, genetic background: Δrob", "value": "-0.13 ± 0.074"}, {"measurement": "promoter activity interaction Z-score", "setting": "106.3 µg/ml, genetic background: ΔsoxS", "value": "-0.339 ± 0.011"}]}, {"molecule": "C[C@]12CC[C@H]3[C@@H](CCC4=CC(=O)CC[C@@]43C)[C@@H]1CC[C@@H]2O", "note": "[Testosterone]", "values": [{"measurement": "promoter activity interaction Z-score", "setting": "18 µg/ml, genetic background: wild type", "value": "-0.197 ± 0.0038"}, {"measurement": "promoter activity interaction Z-score", "setting": "18 µg/ml, genetic background: ΔmarA", "value": "0.0474 ± 0.038"}, {"measurement": "promoter activity interaction Z-score", "setting": "18 µg/ml, genetic background: Δrob", "value": "-0.0298 ± 0.091"}, {"measurement": "promoter activity interaction Z-score", "setting": "18 µg/ml, genetic background: ΔsoxS", "value": "0.319 ± 0.18"}, {"measurement": "promoter activity interaction Z-score", "setting": "36.1 µg/ml, genetic background: wild type", "value": "-0.14 ± 0.34"}, {"measurement": "promoter activity interaction Z-score", "setting": "36.1 µg/ml, genetic background: ΔmarA", "value": "0.094 ± 0.098"}, {"measurement": "promoter activity interaction Z-score", "setting": "36.1 µg/ml, genetic background: Δrob", "value": "-0.000736 ± 0.15"}, {"measurement": "promoter activity interaction Z-score", "setting": "36.1 µg/ml, genetic background: ΔsoxS", "value": "-0.0287 ± 0.15"}, {"measurement": "promoter activity interaction Z-score", "setting": "72.1 µg/ml, genetic background: wild type", "value": "0.142 ± 0.26"}, {"measurement": "promoter activity interaction Z-score", "setting": "72.1 µg/ml, genetic background: ΔmarA", "value": "0.527 ± 0.063"}, {"measurement": "promoter activity interaction Z-score", "setting": "72.1 µg/ml, genetic background: Δrob", "value": "0.174 ± 0.16"}, {"measurement": "promoter activity interaction Z-score", "setting": "72.1 µg/ml, genetic background: ΔsoxS", "value": "0.257 ± 0.41"}, {"measurement": "promoter activity interaction Z-score", "setting": "144.2 µg/ml, genetic background: wild type", "value": "0.181 ± 0.03"}, {"measurement": "promoter activity interaction Z-score", "setting": "144.2 µg/ml, genetic background: ΔmarA", "value": "0.196 ± 0.089"}, {"measurement": "promoter activity interaction Z-score", "setting": "144.2 µg/ml, genetic background: Δrob", "value": "0.202 ± 0.074"}, {"measurement": "promoter activity interaction Z-score", "setting": "144.2 µg/ml, genetic background: ΔsoxS", "value": "0.625 ± 0.45"}]}]}
